Assay outcomes: PubChem BioAssay, National Center for Advancing Translational Sciences (NCATS)
BCR signal inh: blocks chronic active B-cell receptor signaling. ABC-DLBCL IkBa-CBG/CBR reporter, luminescence ratio, 4 h. Potency, µM (titrated, usually from 46.1 µM), usual class: inhibitors. 340,000 tested, 0.05% active. AID 493014; active = well fitted inhibition curve with a large enough effect in the signal ratio, with a control signal flat, not every such curve was filed as active; inconclusive = small, poorly fitted or top-dose-only effect, or effect the other way, or a change in a side signal; the % refers to the signal ratio
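Compounds up to 46 uM were incubated four hours with TMD8 cells whose green CBG68 luciferase is fused to IkappaBalpha; red CBR luminescence normalised the signal, and concentration-effect curves were fitted to fusion, red and ratio data.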
PGK inhibitor: blocks T. brucei phosphoglycerate kinase | P07378 | PGK/GAPDH coupled, Kinase-Glo luminescence, 60 min | Potency, µM (highest dose often 57.5 µM), actives largely listed as inhibitors | 380,000 tested, 0.043% active; note: nearly all actives have a fitted effect of over 60% in size
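Recombinant glycosomal PGK reaction used 1,3-bisphosphoglycerate generated in-well by GAPDH (100nM final) in 100mM TEA pH 7.6, 5mM MgCl2, 0.01% Tween-20. After 60 minutes at room temperature, ATP was read by Kinase-Glo Plus luminescence end-point.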
B2AR arrestin: agonists driving beta-arrestin recruitment to human beta2-adrenergic receptor; beta-arrestin recruitment to beta2AR, cell-based reporter; 330,000 tested, 0.02% active; Potency, µM (top dose mostly 46.1 µM), hits mostly activators; note: nearly all actives have a fitted effect of over 65% in size
Tb PFK block: inhibitors of T. brucei phosphofructokinase; T. brucei PFK, ADP-Glo luminescence; Potency, µM (doses to about 57.5 µM), hits mostly inhibitors; 330,000 tested, 0.17% active; AID 485367; note: nearly all actives have a fitted effect of over 60% in size
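Activity is normalized to no-enzyme wells (full inhibition) and 1.25 nM enzyme wells (no inhibition). Reaction: 0.5 mM F6P, 0.1 mM ATP, 45 min RT, ADP-Glo luminescence; concentration-response curves fitted and classed by quality.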
GLS inhibitor: inhibitors of human glutaminase (GLS); O94925; GLS enzymatic activity, qHTS titration; Potency, µM (top dose mostly 45.5 µM), most hits filed as inhibitors; 410,000 tested, 0.21% active
Target sequence (O94925 whole entry, looked up): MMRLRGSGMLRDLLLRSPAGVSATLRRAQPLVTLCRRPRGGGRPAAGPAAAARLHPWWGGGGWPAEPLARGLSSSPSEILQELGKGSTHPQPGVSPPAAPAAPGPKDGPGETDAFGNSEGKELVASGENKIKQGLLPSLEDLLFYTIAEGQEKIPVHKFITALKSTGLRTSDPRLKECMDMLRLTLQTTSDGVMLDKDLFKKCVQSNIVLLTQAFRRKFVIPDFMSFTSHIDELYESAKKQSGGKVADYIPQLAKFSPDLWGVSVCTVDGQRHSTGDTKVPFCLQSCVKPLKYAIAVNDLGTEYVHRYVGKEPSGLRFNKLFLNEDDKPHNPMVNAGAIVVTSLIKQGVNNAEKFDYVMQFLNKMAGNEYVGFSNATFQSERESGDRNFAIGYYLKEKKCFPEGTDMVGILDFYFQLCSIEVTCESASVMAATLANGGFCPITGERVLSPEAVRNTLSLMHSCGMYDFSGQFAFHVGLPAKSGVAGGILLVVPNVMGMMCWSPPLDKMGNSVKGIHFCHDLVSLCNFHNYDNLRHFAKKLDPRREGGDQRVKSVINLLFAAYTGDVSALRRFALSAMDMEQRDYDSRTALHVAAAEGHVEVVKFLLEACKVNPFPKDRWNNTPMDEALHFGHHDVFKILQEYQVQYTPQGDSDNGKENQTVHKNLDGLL
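Glutamate formation by hKGA was monitored fluorometrically using coupled glutamate oxidase, HRP and Amplex Red. Substrate was added as 1 mM L-glutamine solution; incubation was 30 min at RT after an initial read.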
Pin1 inhibitor: inhibitors of human Pin1. Q13526. Pin1 FP peptide displacement, HiFluor488, 10 min. Potency, µM (titrated, usually from 115 µM), usual class: inhibitors. 390,000 tested, 0.009% active; active = well fitted inhibition curve with a large enough effect in the polarisation, with a control signal flat, not every such curve was filed as active; inconclusive = small, poorly fitted or top-dose-only effect, or effect the other way, or a change in a side signal; inactive = no such curve, though single readings can be large or run the other way; the % refers to the polarisation
Hits are given with their value; – = inactive; ? = inconclusive; · = no result shown; [ ] = another dose, or the depositor's remark. The list is not random: actives were taken first. Their share in the collection is about 0.42%. Unless noted, calls come from the whole dose curve; as a rule, active = well fitted curve in the direction sought with a large enough effect; inconclusive = small, poorly fitted or top-dose-only effect, or another doubt; inactive = no such curve, though single readings can be large; an effect the other way counts as inactive or inconclusive.

SMILES	BCR signal inh	PGK inhibitor	B2AR arrestin	Tb PFK block	GLS inhibitor	Pin1 inhibitor
Cn1c(=O)c2[nH]c(-c3ccccc3Cl)c(O)c2n(C)c1=O	?	–	–	–	22µM	?
COc1ccc(C2c3c(n(CCCc4ccccc4)cnc3=N)Oc3ccc4ccccc4c32)cc1OC (stereo not given)	·	·	·	·	·	–
Cc1ccc(C)n1-c1cccc(C(=O)O)c1	–	·	–	11µM	·	·
CCc1ccc(N2CC(C(=O)OCc3csc(CC(=O)Nc4ccccc4C)n3)CC2=O)cc1 (stereo not given)	–	–	–	–	–	–
CC(/C=C/c1ccccc1)=N\NC(N)=S	?	–	8.9µM	–	–	–
O=C(CCc1ccccc1)Nc1ncnc2c1C(c1ccccc1)c1c(ccc3ccccc13)O2 (stereo not given)	·	·	·	·	·	–
O=C(O)CNc1cccc(-c2nn3c(=O)cc(N4CCNCC4)nc3s2)c1	·	·	·	·	·	–
O=P(O)(O)OC[C@@H](O)CO	·	·	·	·	–	·
Cc1ccc(NC(=O)Cn2c(=O)c(CNc3ccccc3)cc3cc4c(cc32)OCCO4)cc1	–	–	·	·	–	–
CN1CCN(Nc2nn3c(=O)c4ccccc4nc3s2)CC1	·	·	·	·	·	–
c1cc2c(cc1C1=NNC(=NC3CC3)SC1)OCCO2	?	13µM	–	?	–	–
COc1ccc(-n2cnc3c(c2=N)C(c2cccc(OC)c2)c2c(ccc4ccccc24)O3)cc1 (stereo not given)	·	·	·	·	·	–
Cc1cc2c(s1)c1cnn(Cc3ccc4ccccc4c3)c(=O)c1n2C	·	·	·	·	·	–
C[N+]1(C)CCC(OC(=O)CC(O)(c2ccccc2)C2CCCC2)C1 (stereo not given)	·	·	·	·	–	·
Cc1ccc(-c2nnc(N3CCN(C(=O)c4cccs4)CC3)c3ccccc23)cc1	–	–	–	–	20µM	–
CN(c1ccccc1)c1ccc(/C=N/NC(=O)CC#N)cc1	?	–	1.3µM	–	–	?
CC(=O)Nc1ccc(S(=O)(=O)Nc2ccc(C)c(C)c2)cc1	·	·	·	·	·	–
Cc1cc(C(=O)Nc2ccc(Nc3ccccc3)cc2)ccc1[N+](=O)[O-]	–	–	–	–	16µM	–
CCc1n[nH]c(=S)n1/N=C/c1ccc(N(CC)CC)cc1	11µM	–	?	–	?	–
O=C(/C=C\c1ccccc1OC(=O)c1ccccc1F)c1cc2ccccc2o1	13µM	–	–	–	–	–
CC(C)Oc1ccc(/C=N/NC(N)=S)cc1	?	–	16µM	–	–	–
CC(C)C1Cc2c(sc3ncnc(NN)c23)CO1 (stereo not given)	–	–	–	–	11µM	–
O=C(c1cc(-c2ccccc2)nc2ccccc12)N1CCN(c2ccccc2O)CC1	?	–	–	–	7.1µM	–
CCCc1c(C)[nH]c2ccc(C(=O)O)cc2c1=S	–	?	–	–	7.1µM	·
O=C(c1nc2ccccn2c1CN1CCN(c2ccccc2O)CC1)N1CCCC1	–	–	–	–	3.5µM	–
SMILES	BCR signal inh	PGK inhibitor	B2AR arrestin	Tb PFK block	GLS inhibitor	Pin1 inhibitor
COc1cc(F)c(S(=O)(=O)N2CCN(S(=O)(=O)c3cccc(N)c3)CC2)c(F)c1	·	·	·	·	·	–
O=C(Nc1ccc(Cl)cc1)c1cc2c(cc1O)[nH]c1ccccc12	–	–	–	–	13µM	–
COc1ccccc1N1C(=O)CC(N(O)c2ccccc2)C1=O (stereo not given)	?	–	–	–	1.3µM	–
Cc1ccc(S(=O)(=O)C(CNC(=O)Cc2ccc(Cl)cc2)c2cccs2)cc1 (stereo not given)	·	–	·	·	–	–
COc1ccc(CC(=O)NCC(c2cccs2)S(=O)(=O)c2ccc(Cl)cc2)cc1 (stereo not given)	–	3.2µM	·	·	?	·
COc1ccc(OC)c(/C=C/c2ccc3cccc(O)c3n2)c1	11.2µM	·	–	–	·	·
O=C1OC(c2ccccc2)(c2ccccc2)N2CCN(C(=O)NCc3ccc(F)cc3)CC12 (stereo not given)	·	·	·	·	·	–
Cc1c(CC(=O)NCC(=O)O)c(=O)oc2cc3occ(-c4ccccc4)c3cc12	–	–	–	–	4µM	?
Cc1ccc(NC(=O)c2ccc3c(c2)C(=O)N(CC2CCCO2)C3=O)cc1C (stereo not given)	?	–	7.1µM	–	–	–
